The sample as a whole holds a higher share of hits than the screen did.
Calb biofilm kill: clotrimazole potentiators killing Candida biofilms, primary screen, with clotrimazole, Alamar Blue; C. albicans biofilm + clotrimazole; inhibition, % at 6 µM; 85,000 tested, 0.14% active; AID 834, 2007;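 active = inhibition above 20%; inactive = inhibition below 20%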;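 also: preformed 24 hr biofilms exposed to compound for 48 hr; 0% = biofilm without compound and 100% = blank killed by clotrimazole plus chlorhexidine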
D1 mod: D1 CRE-luciferase signal change, two-sided – cell-based, HEK293 D1, dopamine EC30, D1 allosteric modulator project, primary screen. AID 641, 2007. dopamine EC30 potentiation; actives deviate in either direction. B-score at 10 µM. 58,000 tested, 5.9% active;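 active = luminescence count or its row- and column-corrected plate score outside the 99.7% band of the plate's sample wells, on either side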
TNAP act mid DEA: human TNAP enzyme activators, primary screen, biochemical, luminescent, intermediate phosphate acceptor level; 64,000 tested, under 10 active; activation factor at 20 µM; AID 813, 2007; Alkaline phosphatase, tissue-nonspecific isozyme (Homo sapiens), P05186; purified TNAP, CDP-star luminescence, 100 mM DEA, 30 min; active compounds read high; scale: 0 levamisole-inhibited, 1 vehicle-only enzyme;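 active = activation factor of at least 2 at 20 µM, relative to controls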
hDAT+cocaine: changed hDAT dopamine uptake under cocaine IC80, either direction, primary screen, cocaine antagonist project, cell-based, LLC-PK1 hDAT, [14C]-dopamine uptake, MLSMR; LLC-PK1 hDAT cells, [14C]-dopamine uptake with cocaine IC80; actives deviate in either direction; B-score at 10 µM; 110,000 tested, 1.3% active; AID 449768, 2010;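 active = Z score or B-score, a plate-position-corrected score, falls beyond the plate's 99.7% confidence bounds, in either direction; inactive = both scores lie inside the 99.7% bounds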;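 also: scored against the spread of the other compound wells on the same plate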
Target sequence (Q01959 whole entry, looked up): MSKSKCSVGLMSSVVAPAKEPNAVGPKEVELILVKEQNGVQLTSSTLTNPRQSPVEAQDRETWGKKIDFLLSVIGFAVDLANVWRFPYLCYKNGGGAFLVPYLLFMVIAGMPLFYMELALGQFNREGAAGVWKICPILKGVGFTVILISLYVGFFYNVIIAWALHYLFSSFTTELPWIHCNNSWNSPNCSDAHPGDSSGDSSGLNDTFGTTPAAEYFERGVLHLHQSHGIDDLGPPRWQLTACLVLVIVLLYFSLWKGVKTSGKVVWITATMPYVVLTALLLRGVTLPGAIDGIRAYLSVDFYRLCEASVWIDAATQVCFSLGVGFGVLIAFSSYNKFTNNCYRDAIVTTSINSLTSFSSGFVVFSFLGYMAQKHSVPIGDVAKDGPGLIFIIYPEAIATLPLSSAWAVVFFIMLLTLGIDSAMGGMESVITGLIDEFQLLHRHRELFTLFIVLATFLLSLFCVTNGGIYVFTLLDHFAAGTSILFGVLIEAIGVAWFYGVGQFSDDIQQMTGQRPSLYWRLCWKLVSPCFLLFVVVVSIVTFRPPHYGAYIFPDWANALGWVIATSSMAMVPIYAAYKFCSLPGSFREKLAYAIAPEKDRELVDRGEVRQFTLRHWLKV
HePTP inh: inhibitors of human HePTP phosphatase, primary screen, biochemical, absorbance, leukemia target | recombinant HePTP phosphatase activity, OD absorbance | inhibition, % at 20 µM | 110,000 tested, 0.64% active; in the data active = inhibition above about 50%;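 also: plate controls were vehicle for no effect and reference inhibitor for full effect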
PLAP act: PLAP enzyme activators, biochemical, luminescence, HTS; Alkaline phosphatase, placental type (Homo sapiens), P05187; purified PLAP enzyme, luminescent substrate read-out; active compounds read high; activation fold at 20 µM; 96,000 tested, 1.2% active; in the data active = activation fold above about 2
D1 PAM confirm: D1 receptor positive allosteric modulators, retest, confirmation, cell-based, HEK293 D1, CRE-luciferase, duplicate | shares compounds with D1 mod | 2,200 tested, 88% active | luminescence at 10 µM | dopamine EC30 potentiation; active compounds read high;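 active = luminescence in either of two replicates above the same-plate mean plus 3 SD of the low-dose dopamine control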
D1 ag no DA: D1 receptor agonism without dopamine, confirmation, mechanism study for D1 allosteric modulator project, cell-based, HEK293 D1, CRE-luciferase, secondary assay 1. luminescence at 10 µM. shares compounds with D1 mod. 1,900 tested, 0.8% active. luminescence, no dopamine; active compounds read high; in the data active = luminescence above about 3900
Isoprot counter: counter-screen for D1 modulators: isoproterenol response in HEK293 cells; shares compounds with D1 mod; HEK293 D1 CRE-luciferase, isoproterenol EC30 counter-screen; active compounds read high; luminescence at 10 µM; 2,200 tested, 63% active;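 active = luminescence in either replicate above plate mean of wells with a partly effective reference agonist dose plus 3 SD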;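 also: isoproterenol raises cAMP through native beta-adrenoceptor Gs so signal bypasses D1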
* = called active by the depositor; x = no result shown.

SMILES	Calb biofilm kill	D1 mod	TNAP act mid DEA	hDAT+cocaine	HePTP inh	PLAP act	D1 PAM confirm	D1 ag no DA	Isoprot counter
CCCCc1cc2c(c(NC(=O)CC)n1)c(=O)oc1ccccc12	x	6.6*	0.9	-0.18	1	0.9	23508*	1676	4244*
C/C(Nc1ccc(Cl)cc1)=C(/C#N)C(N)=O	50*	x	x	-0.89	x	0.9	x	x	x
Cc1cc(OCC(=O)NCC2CCCO2)ccc1Br (stereo not drawn)	x	x	x	x	0	x	x	x	x
CCOC(=O)C1=C(NC(=O)c2ccc(Br)o2)Nc2ccccc2N=C1	9	19*	1	1.1	-9	1.1	24204*	1580	5344*
Cn1c(=O)[nH]c(=O)c2c1nc(N1CCCCCC1)n2CC(N)=O	2	x	x	-0.0016	x	x	x	x	x
CCNc1nc(N2CCOCC2)nc(N(c2ccccc2)c2ccccc2)n1	10	0.35	0.9	0.34	4	1.1	x	x	x
COCCOC(=O)C1=C(C)NC2=C(C(=O)CC(C)(C)C2)C1c1ccc(Cl)cc1Cl (stereo not drawn)	x	x	x	x	-14	x	x	x	x
CC(C)c1ccc(NC(=O)c2cccc(Cl)c2)cc1	x	x	x	x	-20	x	x	x	x
CCOC(=O)C1=C(C)NC(=O)NC1c1cn(-c2ccccc2)nc1-c1cccs1 (stereo not drawn)	3	2.8*	0.9	1.5	3	1.7	10976*	1540	3608*
CN1CCN(C(=O)/C(=C/c2cccc([N+](=O)[O-])c2)NC(=O)c2cccs2)CC1	x	x	x	x	8	x	x	x	x
O=C1C2CC=C(Cl)CC2C(=O)N1c1ncn[nH]1 (stereo not drawn)	5	-0.79	1.2	-0.49	2	x	x	x	x
CC(=O)Nc1cc2nn(-c3ccc(C)cc3)nc2cc1C	x	x	x	x	2	x	x	x	x
CCOC(=O)c1ccc(NC(=O)CN2C(=O)/C(=C/c3ccc(C)cc3)SC2=S)cc1	x	x	x	x	-2	x	x	x	x
CCn1c(N2CCN(CC(=O)c3c[nH]c4ccccc34)CC2)nc2c1c(=O)[nH]c(=O)n2C	3	-0.041	1	0.15	-6	1.6	x	x	x
C=CCn1c2ccccc2c2nnc(SCC(=O)N=C3NC(=O)CS3)nc21	x	x	x	x	56*	x	x	x	x
Cn1c(Cn2c(=O)sc3ccccc32)nnc1SCC(=O)N1CCOCC1	14	5.1*	1	-1.2	-4	x	8076*	1508	2340
CCOC(=O)c1ccccc1NC(=O)COc1ccccc1	3	13*	0.8	-1.2	8	0.8	16280*	1552	3624*
COc1cccc(N2C(=O)C3ON(c4ccccc4)C(c4cccs4)C3C2=O)c1 (stereo not drawn)	6	15*	0.9	2	8	1.4	6168*	1676	3028
Cc1cc(C)n2c3c(c(C#N)c2n1)CCCC3	3	2.9*	1	-0.44	13	0.8	9512*	1860	3232
COc1cc2c(cc1OC)/C(=C/C(=O)N1CCOCC1)NC(C)(C)C2	-4	10*	0.9	0.16	2	1.4	18680*	1652	4848*
O=C(CCN1C(=O)/C(=C/c2ccc(Cl)cc2)SC1=S)Nc1cccc(O)c1	x	x	x	x	-7	x	x	x	x
CCn1c(=NC(=O)CN2C(=O)CCC2=O)sc2c(OC)ccc(OC)c21	x	5.4*	1	0.03	0	1.2	11544*	x	2636
COc1cc(/C=N/N2CCN(Cc3cccc4ccccc34)CC2)cc(OC)c1O	x	x	x	x	-1	x	x	x	x
COc1cccc(/C=N/n2c(SC)nnc2-c2ccccc2)c1O	-3	-2.3	0.9	-0.18	16	1.4	x	x	x
COc1ccccc1C1NC(=O)CS1 (stereo not drawn)	12	-1.1	0.9	-0.27	5	1.1	x	x	x
SMILES	Calb biofilm kill	D1 mod	TNAP act mid DEA	hDAT+cocaine	HePTP inh	PLAP act	D1 PAM confirm	D1 ag no DA	Isoprot counter
O=C(O)c1ccc(-c2cc([N+](=O)[O-])ccc2Cl)o1	x	x	x	x	-7	x	x	x	x
Cn1c(SCc2nc3ccccc3[nH]2)nnc1-c1cccnc1	3	0.00032	1	-2	-8	1	x	x	x
Cc1cc(C)c2c(n1)sc1c(N3CCN(CCO)CC3)ncnc12	3	7.2*	0.9	1	10	1.5	11076*	1676	4148*
O=C1CCCC2=C1C(O)(C(F)(F)F)C(=O)N2Cc1ccccc1 (stereo not drawn)	x	-0.17	1	-0.36	1	x	x	x	x
Cc1nc(NS(=O)(=O)c2ccccc2)sc1NC(=O)OC(C)C	x	2.4*	0.9	-0.53	1	1.1	4964	x	2348
Cc1cc(N2C(=O)NC(=O)/C(=C\c3ccc(N(C)C)o3)C2=O)ccc1Br	x	x	x	x	-8	x	x	x	x
Cc1ccc(N2C(=O)NC(=O)/C(=C\c3ccc(-c4cccc([N+](=O)[O-])c4)o3)C2=O)cc1	x	x	x	x	1	x	x	x	x
CCc1c(C)nn2cn[n+](Cc3ccccc3Cl)c2c1[O-]	x	x	x	x	6	x	x	x	x
CCOC(=O)Cc1csc(NC(=O)c2ccc(N3CCOCC3)c([N+](=O)[O-])c2)n1	x	x	x	x	4	x	x	x	x
N#CCn1c(C2CCCCC2)nc2ccccc2c1=O	-3	8.4*	0.9	0.13	-3	0.9	16652*	1540	5152*
C=CCSc1ncccc1C(=O)NCc1ccccc1	-2	25*	0.9	-1	-2	0.9	20632*	1692	5068*
CCCN(C#N)c1nc(NCC)nc(NC(C)C)n1	9	17*	0.9	0.16	-13	0.9	24080*	1560	4728*
Cc1cccc(C2CC(c3ccc(F)cc3)Nc3nc(N)nn32)c1 (stereo not drawn)	-2	4.7*	0.9	0.04	-5	1.6	11784*	1444	3108
Cn1c(CCCNC(=O)c2cccs2)nc2ccccc21	1	-2.2	x	-0.92	x	1	x	x	x
COc1ccc(N2CCN(C(=O)NC34CC5CC(CC(C5)C3)C4)CC2)cc1	4	x	x	-7.6*	x	1.8	x	x	x
Cc1ccc(NC(=O)N/C=C/c2ccco2)cc1C	x	x	x	-0.14	x	1.3	x	x	x
O=c1oc2c(-c3cccc(Cl)c3)cc(O)cc2s1	x	x	x	x	4	x	x	x	x
CCOC(=O)C(CCCOc1ccc(C(C)(C)C)cc1)C(=O)OCC	x	x	x	x	-10	x	x	x	x
